Bioassay records deposited in PubChem by The Scripps Research Institute Molecular Screening Center.
GPR151 ag: activators of human GPR151; PathHunter beta-arrestin GPR151 cells, luminescence; 1% of 650,000 active; activation, % at 11.2 µM; Q8TDV0; in the data active means activation above about 4.9%
MITF primary: human MITF inhibition, primary screen. AlphaScreen MITF homodimerization, bead proximity signal. inhibition, % at 2.6 µM. 0.91% of 650,000 active; in the data active means inhibition above about 50%
TEAD-YAP block: TEAD-YAP interaction inhibition | HEK-TIYL cells, TEAD-Gal4/YAP UAS-luciferase luminescence | AID 1259422 | 1.4% of 640,000 active | inhibition, % at 9.12 µM; in the data active means inhibition above about 32%
FBW7 activator: activators of human E3 ligase FBW7. Q969H0. normalized activity (activation), % at 26.1 µM. 0.13% of 650,000 active. AlphaScreen FBW7–phospho-cyclin E peptide binding, activator screen; in the data active means normalized activity above about 1.9%;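 further: purified mutant Fbw7 with reduced substrate affinity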
Target sequence (Q969H0 whole entry, looked up): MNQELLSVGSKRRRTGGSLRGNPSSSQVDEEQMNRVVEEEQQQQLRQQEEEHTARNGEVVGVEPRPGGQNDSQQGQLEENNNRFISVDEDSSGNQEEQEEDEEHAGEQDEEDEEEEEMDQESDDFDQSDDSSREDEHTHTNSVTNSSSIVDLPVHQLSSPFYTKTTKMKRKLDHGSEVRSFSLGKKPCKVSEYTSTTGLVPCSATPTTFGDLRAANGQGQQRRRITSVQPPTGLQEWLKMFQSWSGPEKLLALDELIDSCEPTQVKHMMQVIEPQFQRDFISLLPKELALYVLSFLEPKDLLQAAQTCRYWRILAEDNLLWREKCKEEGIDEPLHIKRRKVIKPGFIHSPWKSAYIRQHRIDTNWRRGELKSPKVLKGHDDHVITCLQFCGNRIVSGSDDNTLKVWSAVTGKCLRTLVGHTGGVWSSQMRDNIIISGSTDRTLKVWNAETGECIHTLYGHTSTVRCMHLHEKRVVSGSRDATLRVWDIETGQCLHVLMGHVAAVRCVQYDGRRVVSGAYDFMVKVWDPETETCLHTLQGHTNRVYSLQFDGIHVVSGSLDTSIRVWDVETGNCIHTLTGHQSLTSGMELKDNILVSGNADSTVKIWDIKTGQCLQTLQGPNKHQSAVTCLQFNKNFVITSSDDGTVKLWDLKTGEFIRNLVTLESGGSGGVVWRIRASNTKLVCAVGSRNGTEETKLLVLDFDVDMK
Of the large screens only hits and unclear results are named; the others gave an inactive call. A selection: hits, their analogues and other compounds. The true share with any hit is near 3.5%.

O=C(CNCCCN1CCOCC1)Nc1ccccc1	none
O=C(O)c1ccccc1C(=O)Nc1ccc(Oc2cccc3ccccc23)cc1	TEAD-YAP block 82
c1ccc(-n2cnc3c(NCc4nc5ccccc5[nH]4)nc(N4CCN(Cc5ccc6c(c5)OCO6)CC4)nc32)cc1	TEAD-YAP block 71
OCC1CCCN1c1nc(NCc2nc3ccccc3[nH]2)c2ncn(-c3ccccc3)c2n1 (stereo not drawn)	TEAD-YAP block 48
O=C(COc1ccc(Cl)cc1Cl)Nc1ccc(NC(=O)c2ccco2)c(Cl)c1	none
CC(=O)c1ccc(/C=C/c2nc3ccccc3n2C)o1	TEAD-YAP block 52.7
COc1cccc(C2CC(=O)N3CN(c4ccc(N(C)C)cc4)CSC3=C2C#N)c1 (stereo not drawn)	none
O=[N+]([O-])c1ccc(Cc2nnc(-c3ccc(Cl)cc3Cl)o2)cc1	TEAD-YAP block 52
CCC(=O)Nc1cnc(NC(=O)c2ccc(Cl)cc2)cc1C	none
O=C(NNc1ncnc2c1cnn2-c1ccc(Cl)cc1)c1cccs1	TEAD-YAP block 57
Cc1ccccc1-c1nc(CSCC(=O)N2CCCC2)c(C)o1	TEAD-YAP block 56
CCOC(=O)CN(C(=O)CCl)c1ccc(F)cc1	TEAD-YAP block 77
COc1cc(Nc2cc(N3CCC(C)CC3)c3noc4c3c2C(=O)c2ccccc2-4)cc(OC)c1OC	TEAD-YAP block 43
Cc1cc(NCCc2ccc(O)cc2)nc(-c2ccc(N3CCN(C)CC3)cc2)n1	TEAD-YAP block 52.8
COc1ccc(N2CCN(CCN3CCCCC3)CC2)cc1	MITF primary 81.9
CCCOc1cccc(C(=O)Nc2cccc(Cl)c2N2CCOCC2)c1	none
Cc1cccc2cc(C#N)c(NCCNS(=O)(=O)c3cccc(Cl)c3)nc12	none
C/C(=N\NC(=O)CNC(=O)C(c1ccccc1)c1ccccc1)c1cccs1	none
O=C(Nc1ccc2[nH]ncc2c1)c1ccc(O[C@H]2CCNC2)nc1	none
Nc1ccc(-c2nc3ccc(C(=O)O)cc3s2)cc1	TEAD-YAP block 75.2
O=C(CN1C(=O)C2C3C=CC(C3)C2C1=O)Nc1c2ccccc2nc2ccccc12 (stereo not drawn)	TEAD-YAP block 72
Cc1ccc2nc(=S)nc(-c3ccccc3)n2c1	TEAD-YAP block 70
CCOC(=O)C1CCCn2c1nc1c(c2=O)CCCC1 (stereo not drawn)	none
O=C(Nc1ccc(Cc2ccncc2)cc1)c1ccc(Oc2ccc(C(=O)Nc3ccc(Cc4ccncc4)cc3)cc2)cc1	TEAD-YAP block 62
Cc1ccc(C(=O)N2CCN3C(=O)[C@H](Cc4c[nH]c5ccccc45)NC(=O)[C@H]3C2)cc1	none
COC(=O)Cc1nc(NCc2ccccc2)c2c(C)c(C)sc2n1	TEAD-YAP block 67
CCNC(=O)N1CCC(Cn2c(COc3ccccc3)nc3ccccc32)CC1	none
CCc1ccc(CN2CCC3(CCC(CNC(=O)C(C)C)O3)CC2)cc1 (stereo not drawn)	none
Cc1ccc(-c2c(NC(C)c3ccccc3)c(=O)c2=O)cc1 (stereo not drawn)	TEAD-YAP block 45
COc1ccc(CCNc2nc(Nc3cc(OC)c(OC)c(OC)c3)nc3nc[nH]c23)cc1	TEAD-YAP block 60.9
Cc1cc(Nc2cccc(N(C)C)c2)n2c(nc3ccccc32)c1C#N	none
COc1ccccc1NC(=O)NCCCNc1nc2cc3c(cc2cc1C#N)OCO3	TEAD-YAP block 65
COc1cc(-c2cn[nH]c2)cc2c(=O)[nH]c(Cc3cccc(NC(=O)C(C)C)c3)nc12	none
O=C(Nc1cccc(Cl)c1)c1ccc(CN2CCc3ccccc3C2)cc1	TEAD-YAP block 40
Cc1ccc(Nc2c(-c3ccccc3)c(=O)c2=O)cc1F	TEAD-YAP block 35
COc1cc(-c2cn[nH]c2)cc2c(=O)[nH]c([C@H](N)Cc3cccc(F)c3)nc12	TEAD-YAP block 72
C=CCc1ccccc1OCCCCNCCCOC	none
O=c1cc(O)cc(/C=C/c2ccc(O)c(O)c2)o1	MITF primary 86
C/C(=N\OCC(=O)Nc1cc(C)on1)c1cccs1	none
O=C(NCc1cccnc1)C1CCN(c2ccc(NC3CCN(Cc4ccccc4)CC3)nn2)CC1	none
COc1ccc(NC(=O)Cn2ncc3c(=O)oc4ccccc4c32)c(OC)c1	none
CC(=O)Nc1ccc(SCC(=O)/C(C#N)=C(\C)N)cc1	none
O=C1CCCN1CCn1cnc2c(NCCc3ccc(O)cc3)nc(N3CCN(c4ccccn4)CC3)nc21	TEAD-YAP block 36.1
COCCNC(=O)c1ccc2cncc(-c3ccsc3)c2n1	TEAD-YAP block 78.0
COc1cc(Nc2nc(Nc3ccc(N4CCOCC4)cc3)ncc2C)cc(OC)c1OC	TEAD-YAP block 66.3
O=C1C(=O)c2ccc(Oc3ccc([N+](=O)[O-])cc3)c3cccc1c23	none
CCOCCCNc1ncnc2c1cnn2C	FBW7 activator 1.9
COc1ccccc1/C=C(\NC(=O)c1ccc(OC)c(OC)c1)C(=O)Nc1ccccc1Br	none
O=C(NNC(=O)c1cccnc1SCc1cccc([N+](=O)[O-])c1)c1ccccn1	TEAD-YAP block 39
COc1ccccc1C(=O)Nc1ccc2nc(N3CCN(c4ncccn4)CC3)cc(C)c2c1	none
CN(C)S(=O)(=O)c1ccc(C(=O)Nc2ccc(Cc3ccncc3)cc2)cc1	none
COc1cc(C(=O)N2N=C(c3ccc4ccccc4c3)CC2c2ccccc2)cc(OC)c1OC (stereo not drawn)	none
COc1ccc(C(=O)N/N=C/c2cc(OC)c(O)c(OC)c2)cc1OC	none
Cn1cnc2cc(N=Cc3cccc([N+](=O)[O-])c3)ccc21	none
CCCOc1ccc(C2C(C(=O)OC)=CN(CCC)C=C2C(=O)OC)cc1	FBW7 activator 3.0
COc1cccc(/C=C2/NC(=S)NC2=O)c1O	TEAD-YAP block 41.2
OCC1CCCN1c1nccc(NCc2cccc(C(F)(F)F)c2)n1 (stereo not drawn)	TEAD-YAP block 43
COc1cc(-c2cnc3ccc(NCc4cccs4)nn23)ccc1O	TEAD-YAP block 40
Nc1ccc2oc(-c3ccc(Cl)c(Cl)c3)nc2c1	none
COc1cc(C(=O)Nc2ccc(C)c(C)c2)cc(OC)c1OC	none
COc1ccc(/C=C2/NC(=S)NC2=O)cc1O	TEAD-YAP block 40
Cn1ccnc1C(NC(=O)Cc1ccc(O)cc1)c1ccccc1 (stereo not drawn)	none
C=CCNC(=O)CN1CCN(c2cc(C)ccc2C)CC1	none
CC1=C(C(=O)OCc2ccccc2)C(c2ccc(O)c([N+](=O)[O-])c2)C2=C(CC(c3ccccc3)CC2=O)N1 (stereo not drawn)	TEAD-YAP block 44.3
Cc1cc(C)c(S(=O)(=O)Nc2ccc3c(c2)N(C(=O)C(C)C)CCC3)cc1C	TEAD-YAP block 46
COc1cc(/C=N/NC(=O)c2cccc(Cl)c2)cc([N+](=O)[O-])c1O	none
O=C(COc1ccc(F)cc1)Nc1nccs1	none
O=[N+]([O-])c1cc(S(=O)(=O)N/N=C/c2ccc(O)c(O)c2O)ccc1Cl	MITF primary 55
O=C1N=c2ccccc2=C1c1sc(N2CCCCC2)nc1O	none
COc1ccc(NC(=O)Nc2cc(C)ccn2)cc1	TEAD-YAP block 41
Oc1ccc(/C=N/Nc2ncc(-c3ccccc3)cn2)c(O)c1	TEAD-YAP block 62
